Measured values published in PubChem BioAssay AID651871 (Sanford-Burnham Center for Chemical Genomics, 2012).
“And” between values parts separate entries of the source, which are not always exact repeats. Identical values can stand only once.

System: HL-1
Experiment: cardiomyocyte survival under oxidative or metabolic stress – cell-based, panel, H9c2 and HL-1, ATP luminescence, set 2, SAR follow-up (AID 651871);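 note: cells exposed to stressor for 2 h before ATP readout; reference of the scale not given here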
Details: H9c2/HL-1 cardiomyocytes, 2-deoxyglucose stress, with 2-deoxyglucose
[1] = run 13, at 79 µM (top of the series)

COc1ccc2nc(-c3cc(OC)c(OC)c(OC)c3)cc(C(=O)NCC(=O)Nc3ccc(C(C)=O)cc3)c2c1
activity (protection/inhibition) [1]: 55.5%

CCOC(=O)c1cccc(NC(=O)CNC(=O)c2cc(-c3cc(OC)c(OC)c(OC)c3)nc3ccccc23)c1
activity (protection/inhibition) [1]: 66.6%

COc1ccc2c(c1OC)C(=O)N1c3ccccc3C(=O)N(Cc3cccc(Cl)c3Cl)C21 (centres undefined)
activity (protection/inhibition) (run 13, at 19.8 µM (top of the series)): 84.6% and 38.5%
activity (protection/inhibition) [1]: -9.86%
